# From PubChem BioAssay (Tox21)
# Records with an inconclusive call do not appear. Activity calls are given as the source filed them. Calls come from the whole dose curve. Numbered stars: 1 amine (or outer) side, 2 acyl side, 3 side chain; on linkers, the order of the positions; unused ones are H or OH. Bridge positions count the residues as written; N and C are the ends. Square brackets hold non-standard residues; d marks the D form. Peptide text beside a SMILES is read from it. I, II: the chains in the order shown. Actinocin(9to1) = Cc1c2oc3c(C)ccc(C(=O)[*:1])c3nc-2c(C(=O)[*:2])c(N)c1=O; NMeV = CN[C@H](C(=O)O)C(C)C; Sar = CNCC(=O)O
# Assay: p53 small molecule agonists, cell-based qHTS assay with rat liver microsomes: qHTS cell viability counter screen (AID 1963580); note: nearly all actives have a fitted effect of over 45% in size
# Details: p53RE-bla HCT-116 + rat microsomes, ATP viability, 16 h; series mostly up to 66 µM; activity change, negative = cytotoxicity: at the top concentration
# In short: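 Counter screen for cytotoxicity under metabolic activation: rat liver microsomes and NADPH, 0.5 mg/mL final each, added with compounds to p53RE-bla HCT-116 cells; 16 h at 37 C, then ATP luminescence read.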
# % is set by controls: 0 for no effect and ±100 for the full control effect.
Compound,Potency,"activity change, negative = cytotoxicity"
COC(=O)c1c(Cl)c(Cl)c(C(=O)OC)c(Cl)c1Cl,inactive,–
c1ccc2cc3c4ccccc4c4ccccc4c3cc2c1,–,0.823% (inactive)
Cn1cc(S(C)=O)c(=O)c2ccc(F)cc21 (centres undefined),–,-0.0202% [at 30.3 µM] (inactive)
O=Cc1ccc(C(=O)O)cc1,–,-1.58% (inactive)
CC(C)=CCC[C@H](C)CC=O,–,4.64% (inactive)
CCC(=O)OCc1ccccc1,–,-18.1% (inactive)
BrC1CCC(Br)C(Br)CCC(Br)C(Br)CCC1Br (centres undefined),inactive,–
CCC1COC(=O)O1 (centres undefined),–,9.77% (inactive)
C=C(C)C(=O)OCCCCCCOC(=O)C(=C)C,–,-8.27% (inactive)
"Cc1c2oc3c(C)ccc(C(=O)N[C@@H]4C(=O)N[C@H](C(C)C)C(=O)N5CCC[C@H]5C(=O)N(C)CC(=O)N(C)[C@@H](C(C)C)C(=O)O[C@@H]4C)c3nc-2c(C(=O)N[C@@H]2C(=O)N[C@H](C(C)C)C(=O)N3CCC[C@H]3C(=O)N(C)CC(=O)N(C)[C@@H](C(C)C)C(=O)O[C@@H]2C)c(N)c1=O (I: T[dV]P[Sar][NMeV] / II: T[dV]P[Sar][NMeV]; ester I:1-I:C, II:1-II:C; linker I:N-II:N via Actinocin(9to1))",–,4.13% [at 30.3 µM] (inactive)
CCN1CCCC(OC(=O)C(c2ccccc2)c2ccccc2)C1 (centres undefined),–,18% [at 30.3 µM] (inactive)
O=C1CCCCCCCCCCCCCCCO1,–,-0.466% (inactive)
O=C(O[C@@H](C(=O)O)[C@@H](OC(=O)c1ccccc1)C(=O)O)c1ccccc1,–,7.24% (inactive)
CN(C)CCCNCCCN(C)C,–,0% (inactive)
CCC(=O)OC(C)c1ccccc1 (centres undefined),–,-4.03% (inactive)
Cc1cc(C)cc(O)c1,inactive,–
C=C(C)[C@@H]1CCC2=CC(=O)C[C@@H](C)[C@]2(C)C1,–,-0.757% (inactive)

Compound,Potency,"activity change, negative = cytotoxicity"
O=c1[nH]c(=O)c2ccccc2o1,–,0.518% [at 30.3 µM] (inactive)
CCCCCCCCCCCCCCC(=O)NC(CO)CCCCCCCCCCCCCC (centres undefined),–,-0.757% (inactive)
C[C@@H]1CCC[C@H](C)N1CCCC(O)(c1ccccc1)c1ccccn1 (some centres undefined),–,6.03% [at 30.3 µM] (inactive)
CCCCCCCCCC(C)=O,–,-1.15% (inactive)
CN(C)c1ccc(C(=N)c2ccc(N(C)C)cc2)cc1,inactive,–
CCCCCCCCCC/C=C/C#N,–,-2.2% (inactive)
CNC(=O)Nc1ccc(Cl)c(Cl)c1,–,10.4% (inactive)
[Cl][Eu]([Cl])[Cl],–,-2.48% (inactive)
c1cnc2cc3c(cc2n1)C1CNCC3C1,–,1.48% [at 30.3 µM] (inactive)
Nc1c(NC/C=C\COc2cc(CN3CCCCC3)ccn2)c(=O)c1=O,–,1.94% [at 13.5 µM] (inactive)
FC(F)(F)C(Cl)(Cl)Cl,–,3.18% (inactive)
CCc1ccc(C=O)cc1,–,-5.89% (inactive)
COC(=O)Cc1cccc2ccccc12,–,1.31% (inactive)
CCCc1c2oc(C(=O)O)cc(=O)c2cc2c(=O)cc(C(=O)O)n(CC)c12,–,3.68% [at 30.3 µM] (inactive)
CO[C@H]1C=CO[C@@]2(C)Oc3c(C)c(O)c4c(O)c(c(/C=N/N5CCN(C)CC5)c(O)c4c3C2=O)NC(=O)/C(C)=C\C=C[C@H](C)[C@H](O)[C@@H](C)[C@@H](O)[C@@H](C)[C@H](OC(C)=O)[C@@H]1C,inactive,–
O=C(O)Cc1ccc(CCNS(=O)(=O)c2ccc(Cl)cc2)cc1,–,2.07% [at 30.3 µM] (inactive)
Cc1cc(C)c(C(=O)O)c(C)c1,–,3.79% (inactive)
